Reference: PubChem BioAssay AID1159580 (chemical genetic matrix, 2015)
Hit rate of the full screen: of about 5,500 compounds, about 2,000 (36%) were called active. Another 18% or so got no clear call; they are omitted. Cut-off read from the data, not from the text of the source: active = normalized growth mostly below about 0.91 (no sharp cut-off); inconclusive = no clear call, values can overlap the other calls; inactive = mostly above about 0.92. The list shows a part of the results.

Assay: chemical genetic growth profiling, strain panel (AID 1159580);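 note: tested at 20 µM; growth read once vehicle control cultures reached saturation at 30 °C; 1 = growth at the plate median or of vehicle wells; lower values mean less growth of the strain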
Conditions: growth OD

Measured: normalized growth

COc1ccc2c(c1)C1(C)CCC(=O)CC1CC2 (stereo not drawn)
inactive: S. cerevisiae deletion strains, locus YAL021C, strain ccr4, hits give low values 1.01 | S. cerevisiae deletion strains, locus YAL026C, strain drs2, hits give low values 1.04 | S. cerevisiae deletion strains, locus YAL030W, strain snc1, hits give low values 1 | S. cerevisiae deletion strains, locus YBL061C, strain skt5, hits give low values 1.01 | S. cerevisiae deletion strains, locus YBR009C, strain hhf1, hits give low values 1.01 | S. cerevisiae deletion strains, locus YBR021W, strain FUR4, hits give low values 0.976 | S. cerevisiae deletion strains, locus YBR023C, strain chs3, hits give low values 1.01 | S. cerevisiae deletion strains, locus YBR171W, strain sec66, hits give low values 1.01 | S. cerevisiae deletion strains, locus YBR229C, strain ROT2, hits give low values 0.994 | S. cerevisiae deletion strains, locus YBR231C, strain swc5, hits give low values 1.04 | S. cerevisiae deletion strains, locus YBR279W, strain paf1, hits give low values 1 | S. cerevisiae deletion strains, locus YCL011C, strain gbp2, hits give low values 1.01 | S. cerevisiae deletion strains, locus YCL016C, strain dcc1, hits give low values 1 | S. cerevisiae deletion strains, locus YCL029C, strain bik1, hits give low values 0.986 | S. cerevisiae deletion strains, locus YCL061C, strain MRC1, hits give low values 1.01 | S. cerevisiae deletion strains, locus YCL069W, strain vba3, hits give low values 1 | S. cerevisiae deletion strains, locus YCR088W, strain abp1, hits give low values 1.01 | S. cerevisiae deletion strains, locus YDL005C, strain med2, hits give low values 1.01 | S. cerevisiae deletion strains, locus YDL035C, strain GPR1, hits give low values 1.01 | S. cerevisiae deletion strains, locus YDL040C, strain nat1, hits give low values 0.999 | S. cerevisiae deletion strains, locus YDL074C, strain BRE1, hits give low values 1.02 | S. cerevisiae deletion strains, locus YDL101C, strain DUN1, hits give low values 0.998 | S. cerevisiae deletion strains, locus YDL134C, strain PPH21, hits give low values 0.947 | S. cerevisiae deletion strains, locus YDL185W, strain tfp1, hits give low values 0.989 | S. cerevisiae deletion strains, locus YDL192W, strain arf1, hits give low values 0.989 | S. cerevisiae deletion strains, locus YDR001C, strain nth1, hits give low values 1.01 | S. cerevisiae deletion strains, locus YDR069C, strain doa4, hits give low values 1.02 | S. cerevisiae deletion strains, locus YDR101C, strain arx1, hits give low values 1 | S. cerevisiae deletion strains, locus YDR137W, strain rgp1, hits give low values 0.967 | S. cerevisiae deletion strains, locus YDR150W, strain NUM1, hits give low values 0.991 | S. cerevisiae deletion strains, locus YDR159W, strain sac3, hits give low values 1.06 | S. cerevisiae deletion strains, locus YDR162C, strain NBP2, hits give low values 1 | S. cerevisiae deletion strains, locus YDR195W, strain ref2 1.04 | S. cerevisiae deletion strains, locus YDR297W, strain sur2, hits give low values 1.02 | S. cerevisiae deletion strains, locus YDR318W, strain mcm21, hits give low values 0.988 | S. cerevisiae deletion strains, locus YDR334W, strain swr1, hits give low values 1 | S. cerevisiae deletion strains, locus YDR335W, strain msn5, hits give low values 1.01 | S. cerevisiae deletion strains, locus YDR388W, hits give low values 0.989 | S. cerevisiae deletion strains, locus YDR392W, strain spt3, hits give low values 0.996 | S. cerevisiae deletion strains, locus YDR502C, strain sam2, hits give low values 0.977 | S. cerevisiae deletion strains, locus YEL003W, strain gim4, hits give low values 1.01 | S. cerevisiae deletion strains, locus YEL037C, strain rad23, hits give low values 1.02 | S. cerevisiae deletion strains, locus YEL061C, strain CIN8 (second series), hits give low values 1.01 | S. cerevisiae deletion strains, locus YEL061C, strain CIN8, hits give low values 0.993 | S. cerevisiae deletion strains, locus YER015W, strain faa2, hits give low values 1.01 | S. cerevisiae deletion strains, locus YER016W, strain bim1, hits give low values 1 | S. cerevisiae deletion strains, locus YER110C, hits give low values 0.979 | S. cerevisiae deletion strains, locus YER111C, strain swi4, hits give low values 1.01 | S. cerevisiae deletion strains, locus YER155C, strain BEM2 (second series), hits give low values 1.02 | S. cerevisiae deletion strains, locus YER155C, strain BEM2, hits give low values 0.988 | S. cerevisiae deletion strains, locus YER167W, strain BCK2, hits give low values 0.999 | S. cerevisiae deletion strains, locus YFR010W, strain ubp6, hits give low values 1.02 | S. cerevisiae deletion strains, locus YGL078C, strain dbp3, hits give low values 0.982 | S. cerevisiae deletion strains, locus YGL086W, strain mad1, hits give low values 0.98 | S. cerevisiae deletion strains, locus YGL167C, strain pmr1, hits give low values 1.01 | S. cerevisiae deletion strains, locus YGL173C, strain kem1, hits give low values 1.01 | S. cerevisiae deletion strains, locus YGL227W, strain vid30, hits give low values 1.01 | S. cerevisiae deletion strains, locus YGL240W, strain doc1, hits give low values 1.01 | S. cerevisiae deletion strains, locus YGL248W, strain PDE1, hits give low values 0.971 | S. cerevisiae deletion strains, locus YGL253W, strain hxk2, hits give low values 1.03 | S. cerevisiae deletion strains, locus YGR135W, strain pre9, hits give low values 0.965 | S. cerevisiae deletion strains, locus YGR252W, strain gcn5, hits give low values 0.96 | S. cerevisiae deletion strains, locus YHR013C, strain ard1, hits give low values 1.05 | S. cerevisiae deletion strains, locus YHR027C, strain rpn1, hits give low values 1.03 | S. cerevisiae deletion strains, locus YHR030C, strain SLT2, hits give low values 0.993 | S. cerevisiae deletion strains, locus YHR079C, strain IRE1 (second series), hits give low values 0.991 | S. cerevisiae deletion strains, locus YHR094C, strain hxt1, hits give low values 0.984 | S. cerevisiae deletion strains, locus YHR129C, strain ARP1, hits give low values 0.993 | S. cerevisiae deletion strains, locus YHR142W, strain chs7, hits give low values 1.02 | S. cerevisiae deletion strains, locus YHR200W, strain rpn10, hits give low values 0.985 | S. cerevisiae deletion strains, locus YIL066C, strain RNR3, hits give low values 1.01 | S. cerevisiae deletion strains, locus YIL073C, strain SPO22, hits give low values 0.994 | S. cerevisiae deletion strains, locus YIL125W, strain kgd1, hits give low values 0.987 | S. cerevisiae deletion strains, locus YIR030C, strain dcg1, hits give low values 0.983 | S. cerevisiae deletion strains, locus YJL092W, strain hpr5, hits give low values 1.01 | S. cerevisiae deletion strains, locus YJL095W, strain BCK1 (second series), hits give low values 1.01 | S. cerevisiae deletion strains, locus YJL095W, strain BCK1, hits give low values 0.953 | S. cerevisiae deletion strains, locus YJL115W, strain asf1, hits give low values 1.02 | S. cerevisiae deletion strains, locus YJL129C, strain trk1, hits give low values 1.01 | S. cerevisiae deletion strains, locus YJL134W, strain LCB3, hits give low values 0.992 | S. cerevisiae deletion strains, locus YJL154C, strain vps35, hits give low values 1.01 | S. cerevisiae deletion strains, locus YJL164C, strain tpk1, hits give low values 1.01 | S. cerevisiae deletion strains, locus YJL166W, strain qcr8, hits give low values 1.01 | S. cerevisiae deletion strains, locus YJL168C, strain set2, hits give low values 0.989 | S. cerevisiae deletion strains, locus YJL187C, strain SWE1 (second series), hits give low values 0.979 | S. cerevisiae deletion strains, locus YJL187C, strain SWE1, hits give low values 1.01 | S. cerevisiae deletion strains, locus YJR043C, strain POL32, hits give low values 1.03 | S. cerevisiae deletion strains, locus YKL009W, strain mrt4, hits give low values 0.969 | S. cerevisiae deletion strains, locus YKL068W, hits give low values 0.978 | S. cerevisiae deletion strains, locus YKL085W, strain MDH1 (second series), hits give low values 0.984 | S. cerevisiae deletion strains, locus YKL085W, strain MDH1, hits give low values 0.984 | S. cerevisiae deletion strains, locus YKL160W, strain elf1, hits give low values 1 | S. cerevisiae deletion strains, locus YKR001C, strain vps1, hits give low values 0.965 | S. cerevisiae deletion strains, locus YKR026C, strain gcn3, hits give low values 1.01 | S. cerevisiae deletion strains, locus YKR091W, strain srl3, hits give low values 1.01 | S. cerevisiae deletion strains, locus YLL001W, strain dnm1, hits give low values 1.01 | S. cerevisiae deletion strains, locus YLL026W, hits give low values 1 | S. cerevisiae deletion strains, locus YLL041C, strain sdh2, hits give low values 1 | S. cerevisiae deletion strains, locus YLR027C, strain aat2, hits give low values 1 | S. cerevisiae deletion strains, locus YLR039C, strain RIC1, hits give low values 0.957 | S. cerevisiae deletion strains, locus YLR058C, strain SHM2, hits give low values 0.996 | S. cerevisiae deletion strains, locus YLR102C, strain apc9, hits give low values 0.98 | S. cerevisiae deletion strains, locus YLR221C, strain rsa3, hits give low values 1.03 | S. cerevisiae deletion strains, locus YLR258W, strain gsy2, hits give low values 1.02 | S. cerevisiae deletion strains, locus YLR262C, strain YPT6 (second series), hits give low values 0.99 | S. cerevisiae deletion strains, locus YLR268W, strain sec22, hits give low values 0.978 | S. cerevisiae deletion strains, locus YLR320W, strain mms22, hits give low values 1.02 | S. cerevisiae deletion strains, locus YLR330W, strain CHS5, hits give low values 0.986 | S. cerevisiae deletion strains, locus YLR342W, strain FKS1 (second series), hits give low values 0.949 | S. cerevisiae deletion strains, locus YLR342W, strain FKS1, hits give low values 1.01 | S. cerevisiae deletion strains, locus YLR357W, strain rsc2, hits give low values 1.01 | S. cerevisiae deletion strains, locus YLR370C, strain arc18, hits give low values 1 | S. cerevisiae deletion strains, locus YLR371W, strain rom2, hits give low values 1 | S. cerevisiae deletion strains, locus YLR384C, strain iki3, hits give low values 1.01 | S. cerevisiae deletion strains, locus YLR418C, strain cdc73, hits give low values 0.962 | S. cerevisiae deletion strains, locus YML016C, strain PPZ1, hits give low values 0.987 | S. cerevisiae deletion strains, locus YML032C, strain rad52, hits give low values 0.996 | S. cerevisiae deletion strains, locus YML120C, strain ndi1, hits give low values 0.996 | S. cerevisiae deletion strains, locus YML124C, strain tub3, hits give low values 0.98 | S. cerevisiae deletion strains, locus YMR058W, strain fet3, hits give low values 1.02 | S. cerevisiae deletion strains, locus YMR078C, strain ctf18, hits give low values 0.985 | S. cerevisiae deletion strains, locus YMR125W, strain sto1, hits give low values 0.994 | S. cerevisiae deletion strains, locus YMR129W, hits give low values 1.01 | S. cerevisiae deletion strains, locus YMR205C, strain PFK2, hits give low values 1.01 | S. cerevisiae deletion strains, locus YMR223W, strain ubp8, hits give low values 0.975 | S. cerevisiae deletion strains, locus YMR231W, strain pep5, hits give low values 1.01 | S. cerevisiae deletion strains, locus YMR263W, strain SAP30, hits give low values 0.99 | S. cerevisiae deletion strains, locus YMR307W, strain GAS1, hits give low values 1.04 | S. cerevisiae deletion strains, locus YNL067W, strain RPL9B, hits give low values 0.974 | S. cerevisiae deletion strains, locus YNL071W, strain lat1, hits give low values 1 | S. cerevisiae deletion strains, locus YNL209W, strain ssb2, hits give low values 1.01 | S. cerevisiae deletion strains, locus YNL233W, strain BNI4, hits give low values 0.971 | S. cerevisiae deletion strains, locus YNL248C, strain rpa49, hits give low values 1.06 | S. cerevisiae deletion strains, locus YNL250W, strain rad50, hits give low values 0.994 | S. cerevisiae deletion strains, locus YNL271C, strain bni1, hits give low values 0.986 | S. cerevisiae deletion strains, locus YNL298W, strain CLA4, hits give low values 0.982 | S. cerevisiae deletion strains, locus YNL307C, strain MCK1, hits give low values 0.98 | S. cerevisiae deletion strains, locus YNL322C, strain KRE1 (second series), hits give low values 0.995 | S. cerevisiae deletion strains, locus YNR049C, strain mso1, hits give low values 1.04 | S. cerevisiae deletion strains, locus YNR052C, strain pop2, hits give low values 0.986 | S. cerevisiae deletion strains, locus YOL006C, strain TOP1, hits give low values 0.969 | S. cerevisiae deletion strains, locus YOL012C, strain htz1 0.718 | S. cerevisiae deletion strains, locus YOL147C, strain pex11, hits give low values 0.988 | S. cerevisiae deletion strains, locus YOR001W, strain rrp6, hits give low values 1.02 | S. cerevisiae deletion strains, locus YOR061W, strain CKA2, hits give low values 1 | S. cerevisiae deletion strains, locus YOR069W, strain VPS5, hits give low values 0.991 | S. cerevisiae deletion strains, locus YOR070C, strain gyp1, hits give low values 1.02 | S. cerevisiae deletion strains, locus YOR080W, strain dia2, hits give low values 1.01 | S. cerevisiae deletion strains, locus YOR083W, strain WHI5, hits give low values 1.01 | S. cerevisiae deletion strains, locus YOR106W, strain vam3, hits give low values 1.02 | S. cerevisiae deletion strains, locus YOR136W, strain idh2, hits give low values 0.988 | S. cerevisiae deletion strains, locus YOR144C, strain elg1, hits give low values 0.985 | S. cerevisiae deletion strains, locus YOR184W, strain ser1, hits give low values 0.952 | S. cerevisiae deletion strains, locus YOR265W, strain rbl2, hits give low values 0.987 | S. cerevisiae deletion strains, locus YOR270C, strain vph1, hits give low values 1.07 | S. cerevisiae deletion strains, locus YOR290C, strain snf2, hits give low values 0.981 | S. cerevisiae deletion strains, locus YOR316C, strain cot1, hits give low values 0.992 | S. cerevisiae deletion strains, locus YPL051W, strain arl3, hits give low values 1.02 | S. cerevisiae deletion strains, locus YPL055C, strain LGE1, hits give low values 1.02 | S. cerevisiae deletion strains, locus YPL078C, strain atp4, hits give low values 0.996 | S. cerevisiae deletion strains, locus YPL106C, strain sse1, hits give low values 1.04 | S. cerevisiae deletion strains, locus YPL240C, strain hsp82, hits give low values 0.986 | S. cerevisiae deletion strains, locus YPR119W, strain clb2, hits give low values 0.984 | S. cerevisiae deletion strains, locus YPR141C, strain kar3, hits give low values 0.96 | S. cerevisiae deletion strains, locus YPR163C, strain tif3, hits give low values 0.97 | S. cerevisiae deletion strains, locus YPR167C, strain met16, hits give low values 0.981 | S. cerevisiae deletion strains, strain wtn01, hits give low values 0.98 | S. cerevisiae strains, strain wild type, hits give low values 1
